Data: PubChem BioAssay AID720518 (National Center for Advancing Translational Sciences (NCATS), 2013)
Results filed as inconclusive are left out. Where a call stands in place of a potency, no number is given. Active and inactive are the calls of the source. The call rests on the fitted dose curve.

Assay: qHTS for Inhibitors of Cell Surface uPA Generation: Wild-type Protective Antigen (WT-PrAg) Counterscreen for Cherry-picked Compounds
Conditions: cells, WT protective antigen toxicity counterscreen; series mostly up to 115 µM
Potency means the concentration at half of the fitted maximal effect.

Compound	Potency
CCCCCOC(=O)C1=C(C)NC(=O)NC1c1ccccc1 (stereo not given)	inactive
O=C(NNC(=O)c1cccnc1)c1ccncc1	inactive
COCC(=O)N1Cc2ccccc2-n2nncc2C1	inactive
O=C(CSc1ccc(Cl)cc1)Nc1ccc(C2SCCS2)cc1	inactive
Cc1oc2c(Cl)c(Cl)c(O)c(CN(C)C)c2c1C(=O)c1ccc(Cl)cc1	inactive
CN(CC(=O)NCc1ccco1)CC(=O)Nc1c(Cl)cccc1Cl	inactive
C=C(C)C(=O)O[C@H]1C/C(C)=C\C(=O)/C=C(\C)[C@H](O)[C@@H]2OC(=O)C(=C)[C@@H]21	inactive
CC(=O)c1cnc2nc(SCc3cccc(C)c3)nn2c1C	inactive
COc1cc(/C=C(/C#N)C(=O)Nc2ccccc2)ccc1OCc1ccc(C(=O)O)cc1	inactive
Cc1nc(SCc2nc3ccccc3[nH]2)c2oc3cc([N+](=O)[O-])ccc3c2n1	inactive
O=C(COC(=O)c1cc([N+](=O)[O-])ccc1NCCO)NCc1cccs1	inactive
COc1ccc(NS(=O)(=O)c2cc(NS(=O)(=O)c3cc(C(=O)O)ccc3OC)ccc2C)cc1	inactive
O=C(CSc1nncs1)NC(=O)NCc1ccco1	inactive
COC(=O)C1C(=O)c2c([nH]c(C(=O)OC3CCCCC3)c2C)CC1C (stereo not given)	inactive
C=CS(=O)(=O)c1ccc(Oc2ccc(S(=O)(=O)C=C)cc2)cc1	65.6 µM (active)
CCCn1nnc(NC(=S)NC(=O)c2ccccc2OC)n1	inactive
O=C(NC1CC1)C1CCCN(C(=O)NC2CCCCC2)C1 (stereo not given)	inactive
COc1ccc(C(=O)NC(=S)Nc2ccc(NC(=O)c3ccco3)cc2)cc1[N+](=O)[O-]	inactive
Cc1nc2nc(C)c(NS(=O)(=O)c3ccc(Cl)cc3)c(=O)n2[nH]1	inactive
COc1ccc(CC(=O)OCC(=O)NNC(=O)c2ccccc2)cc1	inactive

Compound	Potency
CC(=O)c1ccc2c(c1)c1ccccc1n2CC(C)C	inactive
Cc1ccc(NS(=O)(=O)c2c(C)nc3sccn3c2=O)c(C)c1	inactive
CCOC(=O)C1CCN(S(=O)(=O)c2c[nH]c(=O)[nH]c2=O)CC1	inactive
O=C(c1ccco1)N1CCN(c2ncccn2)CC1	inactive
COCCOc1ccc(C(F)(F)F)cc1NC(=O)COC(=O)Cc1c[nH]c2ccccc12	inactive
Cc1cc(/C=N/NC(=O)c2ccccc2F)c(C)n1-c1ccccc1	inactive
COc1cccc(CNC(=O)C2CCCN(S(=O)(=O)c3ccc4c(c3)C(C)(C)C(=O)N4C)C2)c1 (stereo not given)	inactive
COc1cc(NC(=O)COC(=O)c2cc(S(=O)(=O)N3CCCCC3)ccc2Cl)c(C)cc1[N+](=O)[O-]	inactive
O=C(CNC(=O)N1CC(=O)Nc2ccccc21)Nc1cc(Cl)ccc1Cl	inactive
CC(C)(C)OC(=O)C[C@@H]1C/C=C\C[C@@H](CC(=O)N(CCO)Cc2ccccc2)C(=O)N[C@H](Cc2c[nH]c3ccccc23)COC1=O	inactive
CS(=O)(=O)Nc1cccc(C2=NN(S(=O)(=O)c3ccccc3)C(c3ccco3)C2)c1 (stereo not given)	inactive
Cc1cc(=O)n2nc(N3CCCC(C(=O)NCc4ccc(Cl)cc4)C3)sc2n1 (stereo not given)	inactive
Cc1cc(-c2ccccc2)nc(N/N=C/c2ccc(N(C)C)cc2)n1	inactive
O=[N+]([O-])c1ccc(-c2cn3c(n2)SCC3)cc1	inactive
O=C1NCCN1C(=O)N(c1ccccc1)c1ccccc1	inactive
CCOC(=O)Cn1c(=O)cc(C)c2cccc(C)c21	inactive
N#Cc1ccccc1Sc1ccccc1C(=O)Nc1ccc(Br)cc1	inactive
COc1cc(NS(=O)(=O)c2ccc(NC(=S)NC(=O)COc3ccccc3OC)cc2)nc(OC)n1	inactive
O=C(CN1CCOC1=O)N1CCCC(Nc2ccc(F)c(F)c2)C1 (stereo not given)	inactive
O=[N+]([O-])c1ccc(SCc2ccncc2)nc1	inactive
